Results taken from PubChem BioAssay AID2061324 (National Center for Advancing Translational Sciences (NCATS), 2025).
Results filed as inconclusive are left out. Active and inactive are the calls of the source. Calls come from the whole dose curve; as a rule, active = well fitted inhibition curve with a large enough effect; inconclusive = small, poorly fitted or top-dose-only effect; inactive = flat fitted curve, though single readings scatter.

Assay: Identification of antibody-drug conjugate (ADC) payloads which are substrates of ATP-binding cassette drug efflux transporters: ABCG2-HEK293-pcDNA cell line
Details: ABCG2-HEK293 transfected cells viability, CellTiter-Glo, 48 h
Excerpt: Antibody-drug conjugates (ADCs) feature an antibody recognizing a specific protein joined to a potent toxic payload. Numerous antibody-drug conjugates have received FDA approval; however, clinical resistance arises. Resistance mechanisms include decreased expression or mutation of the antibody target, impaired payload release, or increased expression of ATP-binding cassette (ABC) efflux transporters associated with multidrug resistance. We therefore sought to characterize the interaction of ABC multidrug transporters with ADC payloads. We performed a high-throughput screen with 27 common ADC payloads using cells lines expressing ABC transporters P-glycoprotein (P-gp, encoded by ABCB1) or ABCG2 (encoded by ABCG2). Confirmatory assays were also performed using cells transfected to express P-gp, ABCG2, or MRP1 (encoded by ABCC1). Several commonly used ADC payloads were substrates of P-gp, including calicheamicin gamma1, monomethyl auristatin E, DM1, and DM4. All the pyrrolobenzodiazepines tested - SJG136, SGD-1882, SG2057, and SG3199 - were substrates of P-gp, ABCG2, and MRP1. […] These findings highlight the risk of transporter-mediated resistance with certain ADC payloads and underscore the importance of selecting payloads that evade ABC transporter recognition in future ADC development.
HEK-293 cells were transfected with empty vector (pcDNA) or vector containing the human ABCB1 (MDR-19), ABCG2 (R-5), or ABCC1 gene (MRP1) and were maintained in EMEM with 2 mg/mL G418 added to maintain transporter expression. The HeLa derivative KB-3-1 and the P-gp overexpressing KB-8-5-11 subline were maintained in DMEM; KB-8-5-11 additionally received 100 ng/mL colchicine. H460 parental cells were obtained from the Division of Cancer Treatment and Diagnosis Tumor Repository, National Cancer Institute at Frederick, MD and were cultured in RPMI. The ABCG2 expressing subline H460 MX20 was generated by selecting H460 cells in 20 nM mitoxantrone. Media in all cases was supplemented with 10% FBS and 1% penicillin-streptomycin. We explored 27 common ADC payloads, in two orthogonal, paired cell line sets-a drug selected and transfected set for each transporter--to identify substrates of the ABC transporters P-gp and ABCG2. Compounds were sourced from Levena Biopharma (San Diego, CA), Selleck Chem (Houston, TX), ChemieTek (Indianapolis, IN), or Microsource Discovery Systems (Gaylordsville, CT). Screening was performed as previously described. Briefly, cells were plated at a density of 500 cells/well in 1536 well plates with compounds added using a 1536-head pin tool (Kalypsys, San Diego CA). Cells were incubated with cytotoxic drugs and processed with CellTiter Glo reagent (Promega, Madison, WI) to determine viability after 48 hours. P-gp substrates were identified by comparing compound activity between paired sets of low-expressing (sensitive) and over-expressing (resistant) cell lines.

| Compound | Potency |
| --- | --- |
| COc1cc2cc(c1Cl)N(C)C(=O)C[C@H](OC(=O)[C@H](C)N(C)C(=O)CCC(C)(C)S)[C@]1(C)OC1[C@H](C)C1C[C@@](O)(NC(=O)O1)[C@H](OC)/C=C/C=C(\C)C2 (some centres not stated) | 2.4 nM (active) |
| COc1cc2cc(c1Cl)N(C)C(=O)C[C@H](OC(=O)C(C)C)[C@]1(C)O[C@H]1[C@H](C)[C@@H]1C[C@@](O)(NC(=O)O1)[C@H](OC)C=CC=C(C)C2 | 1.1 nM (active) |
| CC[C@@]1(O)C(=O)OCc2c1cc1n(c2=O)Cc2cc3ccccc3nc2-1 | 15 nM (active) |
| CC[C@H](C)[C@H](NC(=O)[C@H]1CCCCN1C)C(=O)N(C)[C@H](C[C@@H](OC(C)=O)c1nc(C(=O)N[C@@H](Cc2ccccc2)C[C@H](C)C(=O)O)cs1)C(C)C | 23.8 nM (active) |
| CC[C@H](C)[C@@H]([C@@H](CC(=O)N1CCC[C@H]1[C@H](OC)[C@@H](C)C(=O)N[C@H](C)[C@@H](O)c1ccccc1)OC)N(C)C(=O)[C@@H](NC(=O)[C@H](C(C)C)N(C)C)C(C)C | 9.5 nM (active) |
| COc1cc2cc(c1Cl)N(C)C(=O)C[C@H](OC(=O)[C@H](C)N(C)C(=O)CCS)[C@]1(C)OC1[C@H](C)C1C[C@@](O)(NC(=O)O1)[C@H](OC)/C=C/C=C(\C)C2 (some centres not stated) | 9.5 nM (active) |
| COc1cc2cc(C(=O)N3C[C@@H](CCl)c4c3cc(O)c3ccccc43)[nH]c2c(OC)c1OC | 7.5 nM (active) |
